For 40 molecules, growth results are on record in PubChem BioAssay (NCI).

About 83,000 compounds went through this panel and 20% of them were active in at least one assay; those are over-represented in the sample as a whole.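 Cell lines were cultured in 96-well plates, exposed to a single compound concentration, and assessed for percent growth 48 hours later.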 Active and inactive are the calls of the source.

The test system of this experiment is U251 CNS. Description: NCI-60 one-dose screen, 48 h (100 = growth as untreated, 0 = no growth, -100 = all killed). The note with it: 10 µM unless noted. Here is the method:
Growth inhibition of the U251 human tumor cell line is measured as a screen for anti-cancer activity. Cells are grown in 96 well plates and exposed to the test compound for 48 hours. Compounds are tested at a single concentration, which is 10^-5 M for most compounds. The reported endpoint is percent growth (GI% or GIPRCNT), where numbers from 0 - 100% represent growth inhibition, and numbers from -100% - 0 represent cell death. For example, a value of 40 represents 60% growth inhibition. A value of 0 means no net growth occurred over the course of the experiment. A value of -40 indicates 40% of cells at the beginning of the experiment died by the end of the experiment. A value of -100 means all cells are dead at the end of the experiment.
NCI-60 Human Tumor Cell Lines Screen was performed using the standard one-dose NCI protocol, which is described in more detail at https://dtp.cancer.gov/discovery_development/nci-60/default.htm.
Compounds with GIPRCNT values below 10 were considered active. Activity score was based on GIPRCNT using the following formula: […]
Score is 0 for GIPRCNT values of 100 or above, 50 for GIPRCNT values of 0, and 100 for GIPRCNT values of -100.
Turning to `O=C1[C@@H]2Cc3c([nH]c4ccccc34)[C@@H](c3ccc(Cl)cc3)N2C(=O)CN1C1CCN(Cc2c(F)cccc2F)CC1`, the growth was 38% (inactive).

As for `CCNC(=O)Oc1ccc(/C(=C(/C)c2ccc(Cl)cc2)c2ccc(OCCN3CCCCCC3)cc2)cc1`, the growth is 27.5% (inactive).

In the case of `Brc1cc(-c2cc(-c3ccc4c(c3)OCCO4)[nH]n2)cs1`, the growth was 40% (inactive).

`N#C/C(=C\c1ccc(-c2ccc(Cl)cc2)o1)C(=O)Nc1ncc(Cc2ccc(Br)cc2)s1`: the growth was -81.9% (active).

`CCOC(=O)c1c(NC(=O)c2ccc(C(F)(F)F)cc2)sc2c3c(ccc12)OCN(C)C3`: the growth was -72.5% (active).

In the case of `Cc1nc(N)sc1-c1csc(Nc2ccc(C(F)(F)F)cc2)n1`, the growth is 53.3% (inactive).

Consider `COc1cc2oc(-c3cccc(NC(=O)[C@@H](N)C(C)C)c3)cc(=O)c2c(OC)c1OC`, for which the growth is 92.3% (inactive).

Consider `C#CCOc1ccc(-c2csc(NC(=O)C=C)n2)cc1NS(=O)(=O)c1cccc2c(N(C)C)cccc12`, for which the growth is 47.7% (inactive).

As for `O=C(/C=C/c1ccc(F)cc1)Nc1cccc2cccnc12`, the growth is 102% (inactive).

Take `CN(C)S(=O)(=O)c1ccc(-c2nc(C(Cl)Cl)nc3cc(-c4ccc(F)cc4)nn23)cc1`: the growth is 2.76% (active).

On to `COC(=O)N1CCN(CCNCc2ccc(NC(=O)c3ccc(C)c(C#Cc4cnc5cccnn45)c3)cc2C(F)(F)F)CC1`, for which the growth is 36.2% (inactive).

For the molecule `O=C(/C=C/c1cccc(F)c1)c1cccc(OCCCOc2cccc(C(=O)/C=C/c3cccc(F)c3)c2)c1`, the growth was 34.5% (inactive).

Consider `CN1CCN(Cc2ccc(NC(=O)c3cncc(C#Cc4cnc(N)nc4)c3)cc2C(F)(F)F)CC1`, for which the growth is 30.3% (inactive).

Consider `NCCNC(=O)c1cccc(COc2ccccc2NC(=O)c2cc(Cl)c(Cl)[nH]2)c1`, for which the growth was 88.7% (inactive).

On to `COc1ccccc1N1CCN(C2=C(Cl)C(=O)c3ncccc3C2=O)CC1`, for which the growth was 102% (inactive).

As for `CCCc1[nH]c(-c2cc(N)ccc2Cl)c2c1C(=O)CCCC2`, the growth was 102% (inactive).

For `CCc1cc2c(cc1Cl)nc1c(=O)[nH]c(=O)nc-1n2CCOCC(C)C`, the growth is 73.9% (inactive).

For `N#Cc1c(-c2ccc(F)cc2)cc(-c2c[nH]c3ccccc23)nc1-c1c[nH]c2ccccc12`, the growth is 94.9% (inactive).

As for `COc1ccc(C2CC(c3cccc(OCCCCOc4cccc(C5=NN(C(C)=O)C(c6ccc(OC)cc6)C5)c4)c3)=NN2C(C)=O)cc1` (stereo not given), the growth is 81.9% (inactive).

Regarding `Cc1ccc(C(=O)Nc2ccc(CNCCN3CCOCC3)c(C(F)(F)F)c2)cc1C#Cc1cnc2cccnn12`, the growth was 6.06% (active).

As to `CCCCCC[n+]1ccc(SCC(=O)n2ccc3ccccc32)c2ccccc21`, the growth was 94.4% (inactive).

Regarding `COc1cccc(N2CCN(C3=C(Cl)C(=O)c4ncccc4C3=O)CC2)c1`, the growth was 90.5% (inactive).

Consider `CNc1sc(S(=O)(=O)NC)nc1S(=O)(=O)c1ccc(C)cc1`, for which the growth is 95.8% (inactive).

As for `CC1=C(C)C(=O)C(Nc2ccc3c(c2)OCCO3)=C(Br)C1=O`, the growth is 103% (inactive).

With `CC(C)Sc1nc(-c2ccccc2)c(C#N)c(N2CCOCC2)n1`, the growth is 44.8% (inactive).

Regarding `Brc1ccc2[nH]cc(-c3nn4cc(-c5nccs5)nc4s3)c2c1`, the growth was 61.3% (inactive).

`CCN(CC)CCOc1ccc(C(=C(c2ccccc2)C2CCCC2)c2ccc(OCCN(CC)CC)cc2)cc1`: the growth was 20.5% (inactive).

Turning to `COc1ccc(C2c3[nH]c4ccc(Cl)cc4c3CCN2c2oc(CO)nc2C#N)cc1` (stereo not given), the growth was 38.9% (inactive).

Consider `O=C(CCCCCCNC(=O)C(O)(O)C(F)(F)F)Nc1nc2ccccc2s1`, for which the growth was -35.4% (active).

Consider `CCOC(=O)c1ccccc1NC1=C(Cl)C(=O)c2nc(C)ccc2C1=O`, for which the growth was 104% (inactive).

In the case of `CC(=O)Nc1nc(C)c(-c2csc(Nc3ccccc3)n2)s1`, the growth was 40.8% (inactive).

Regarding `C#C[C@]1(O)CC[C@H]2[C@@H]3CC=C4c5sc(Nc6cc(Cl)ccc6OC)nc5CC[C@]4(C)[C@H]3CC[C@@]21C`, the growth was 15.3% (inactive).

Take `CC[C@]12C=CCN3CC[C@@]4(c5ccc(OC)cc5N(C)[C@H]4[C@@](O)(C(=O)OC)[C@@H]1OC(=O)CCN1CCc4ccccc4C1)[C@@H]32`: the growth is 87.5% (inactive).

Take `Cn1cc(-c2nnc(N)nc2-c2c[nH]c3ccc(F)cc23)c2cc(Br)ccc21`: the growth was 17.5% (inactive).

For the molecule `CC(C)NC(=O)c1cc(-c2ccc(NC(=O)Nc3ccc(F)cc3)cc2)nc2cccnc12`, the growth is 104% (inactive).

Regarding `O=C(CCCCCCN1CC(=O)N2[C@@H](c3ccccc3Br)c3[nH]c4ccccc4c3C[C@H]2C1=O)NO`, the growth was 44.7% (inactive).

Turning to `Clc1cccc(/C=N/Nc2nc(N/N=C/c3cccc(Cl)c3)nc(N3CCOCC3)n2)c1`, the growth is 60.4% (inactive).

For `COc1ccc(N2CCN(C3=C(Cl)C(=O)c4ncccc4C3=O)CC2)cc1`, the growth is 90.9% (inactive).

On to `CCc1cc2c(cc1Cl)nc1c(=O)[nH]c(=O)nc-1n2CCOCC(C)(C)C`, for which the growth was 83.4% (inactive).

Regarding `CCOC(=O)C1=C(C)NC(C)=C(C(=O)OCc2ccccc2)C1c1cccc(C#N)c1` (stereo not given), the growth is 41.4% (inactive).
